# Screens from PubChem BioAssay.
# HEK cytotox = HEK 293 cell cytotoxicity | HEK 293 viability, ATP luminescence (CellTiter-Glo), 48-72 h | Potency, µM (series often up to 115 µM), inactives show top-dose activity change, negative = cytotoxicity, usual class: inhibitors | 94,000 tested, 6.6% active; note: nearly all actives have a fitted effect of over 60% in size
#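 HEK 293 seeded at 250 cells/well receive compound via pintool. After 48 or 72 hr at 37 degree Celsius, 5% CO2 and 95% humidity, CellTiter-Glo is dispensed and luminescence read following 10 min at room temperature.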
# SNCA expr inh = reduces expression of the alpha-synuclein gene | HEK-293 SNCA-luciferase knock-in, luminescence, 24 h | Potency, µM (series often up to 57.2 µM), for the others: at the top dose activity change, negative = inhibition, actives largely listed as inhibitors | 140,000 tested, 0.17% active | AID 1671194;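 note: plate controls were DMSO cells for no effect and cell-free wells for full effect; nearly all actives have a fitted effect of over 45% in size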
# HEK293 viab = counter-screen for SNCA expression inhibitors: cell viability; HEK-293-SNCA-luc viability, GF-AFC fluorescence, 24 h; Potency, µM (titrated, usually from 57.1 µM), for the others: at the top dose activity change, negative = cytotoxicity, actives largely listed as cytotoxic; 150,000 tested, 0.12% active; AID 1671193;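 note: 0% = DMSO-treated cells and -100% = medium-only wells without cells; nearly all actives have a fitted effect of over 30% in size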
#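 Cytotoxicity counterscreen: after 24 h compound treatment of genome-edited SNCA-luciferase HEK-293 cells, live-cell protease substrate GF-AFC read by fluorescence after 30 min; activity scaled between DMSO (0%) and medium-only (-100%), curves Hill-fitted.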
# 3T3 cytotox = NIH 3T3 cell cytotoxicity; 94,000 tested, 4.3% active; NIH 3T3 viability, CellTiter-Glo ATP luminescence, 48-72 h; Potency, µM (series often up to 96.7 µM), without a hit: top-dose activity change, negative = cytotoxicity, most hits filed as inhibitors; note: nearly all actives have a fitted effect of over 55% in size
#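 Cytotoxicity is measured as loss of cellular ATP: NIH 3T3 cells (400/well) are exposed to compound for 48 or 72 hr at 37 °C, then CellTiter-Glo luminescence is imaged after 10 min at room temperature.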
# hNpr1 antagonist = antagonists of human natriuretic peptide receptor Npr1; P16066; HEK293 hNpr1 GloSensor cGMP, ANP-stimulated luminescence; 76,000 tested, 1.6% active; Potency, µM (doses to about 46.3 µM), without a hit: at the top dose activity change, negative = inhibition, actives largely listed as inhibitors; calls by dose curve; note: nearly all actives have a fitted effect of over 60% in size
# Target sequence (P16066 whole entry, looked up): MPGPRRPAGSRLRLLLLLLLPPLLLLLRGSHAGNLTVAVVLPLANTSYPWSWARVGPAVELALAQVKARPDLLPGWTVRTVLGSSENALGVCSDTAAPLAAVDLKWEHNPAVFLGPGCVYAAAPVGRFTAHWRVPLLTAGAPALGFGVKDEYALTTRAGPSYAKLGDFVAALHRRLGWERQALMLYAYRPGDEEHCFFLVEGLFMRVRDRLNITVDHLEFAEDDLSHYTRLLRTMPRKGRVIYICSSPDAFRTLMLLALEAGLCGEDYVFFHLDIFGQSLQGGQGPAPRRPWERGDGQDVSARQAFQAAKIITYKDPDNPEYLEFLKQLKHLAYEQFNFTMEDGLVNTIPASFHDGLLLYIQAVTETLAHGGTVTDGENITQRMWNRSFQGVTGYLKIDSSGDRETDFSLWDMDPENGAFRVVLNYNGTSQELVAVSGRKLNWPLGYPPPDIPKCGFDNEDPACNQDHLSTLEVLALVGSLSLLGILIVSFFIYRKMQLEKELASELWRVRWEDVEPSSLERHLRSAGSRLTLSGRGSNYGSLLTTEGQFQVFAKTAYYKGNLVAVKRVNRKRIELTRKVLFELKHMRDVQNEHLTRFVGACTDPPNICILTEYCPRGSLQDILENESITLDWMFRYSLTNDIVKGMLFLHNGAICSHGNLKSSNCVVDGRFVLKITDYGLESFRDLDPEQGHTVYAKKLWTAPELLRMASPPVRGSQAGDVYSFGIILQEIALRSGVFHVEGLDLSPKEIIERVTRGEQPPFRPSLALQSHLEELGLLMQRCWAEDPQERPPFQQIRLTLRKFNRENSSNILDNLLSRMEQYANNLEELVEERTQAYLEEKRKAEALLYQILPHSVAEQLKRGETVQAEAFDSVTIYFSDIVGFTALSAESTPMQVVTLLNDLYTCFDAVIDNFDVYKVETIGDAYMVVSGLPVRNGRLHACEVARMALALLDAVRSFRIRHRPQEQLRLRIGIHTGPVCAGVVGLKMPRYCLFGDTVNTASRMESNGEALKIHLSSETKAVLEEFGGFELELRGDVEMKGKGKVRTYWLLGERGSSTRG
#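 Compound pre-incubated 30 min at room temperature on GloSensor-loaded HEK293 cells stably carrying hNpr1 and the pGS-40F cGMP biosensor. Stimulation uses hNppA at 0.1 nM final; luminescence is taken at baseline and 20 min post-agonist.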
# Luciferase inh = inhibitors of firefly (Photinus pyralis) luciferase; Potency, µM (top dose mostly 115 µM), most hits filed as inhibitors; 76,000 tested, 2.5% active; P08659; purified P. pyralis luciferase, luminescence, biochemical; note: nearly all actives have a fitted effect of over 65% in size
#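 FLuc 10nM, D-luciferin 10uM, ATP 10uM, Mg acetate 10mM, Tris acetate pH 7.5, Tween/BSA; cpd qHTS; enzyme added last; CCD luminescence.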
# * hit, by the source's call; i = inactive; u = inconclusive; x = no result shown; [ ] = dose if it differs, or a comment. In the library only some 7.2% were active in any assay of this set; here they are far more common. Unless noted, calls come from the whole dose curve; as a rule, active = well fitted curve in the direction sought with a large enough effect; inconclusive = small, poorly fitted or top-dose-only effect, or another doubt; inactive = no such curve, though single readings can be large; an effect the other way counts as inactive or inconclusive. Unless noted, % is set by controls: 0 for no effect and ±100 for the full control effect; potency is the fitted concentration of half-maximal effect.
SMILES,HEK cytotox,SNCA expr inh,HEK293 viab,3T3 cytotox,hNpr1 antagonist,Luciferase inh
Cc1nn2c(c1-c1ccccc1Oc1ccccc1)N(C(=O)c1ccc(F)cc1)CCC2,u,u,-9%[87.6 µM],u,-8%[70.6 µM],i
CC[C@H]1CN(C(=O)c2ccnc(Cl)c2)CC[C@H]1CC(=O)NCc1cccnc1,2%[172 µM],-5%[87.6 µM],1%[87.6 µM],-10%[174 µM],11%[70.6 µM],i
CN(C)C(=O)NCCNC(=O)c1ccc(-c2cccc(C(F)(F)F)c2)cc1,28µM*,x,x,u,x,x
CC(Oc1cccc(Cl)c1)C(=O)N1CCN(c2cc(-c3cccs3)[nH]n2)CC1 (configuration not stated),35µM*,u,-16%,u,u,i
CN1c2cc(C(=O)N3CCN(c4ccccc4F)CC3)ccc2C(=O)N2CCCC21 (configuration not stated),9%,-3%,5%[12.5 µM],i,0%,i
O=C(CC1CCCC1)NCC1CCCCC(=O)N1 (configuration not stated),2%,6%,2%,-1%,7%,i
CN(Cc1ccccc1)C(=O)Cc1cccn1-c1ccc(F)cc1,u,16%,4%,-12%,-20%,i
Cc1noc2c(NCc3ccncc3)cc(-c3ccc(Cl)cc3)nc12,u,-12%[87.6 µM],-17%[87.6 µM],45µM*,-3%[70.6 µM],i
COc1ccc2c(c1)O[C@H]1[C@H](CO)CN([S+](=O)([O-])c3cccs3)[C@@H]21,50µM*,x,x,u,x,x
O=C(NC1CCCC1)c1cc(-c2cccc(C(F)(F)F)c2)c2cccn2n1,40µM*,-17%,-4%,u,x,x
O=C(COc1ccc(Cl)cc1)N1CCC(c2n[nH]c(=O)n2Cc2ccc(F)cc2)CC1,u,22%,-1%,3.2µM*,-4%,i
CC(=O)N1CCOc2ccc(CCC(=O)NC(C)Cn3ccc(C)n3)cc2C1 (configuration not stated),-9%,20µM*,2%[12.5 µM],-8%,4%,i
COc1ccc(CNC(=O)c2cc3n(n2)CC(c2ccc(Cl)cc2)OC3)c(OC)c1 (configuration not stated),u,-22%,-7%,u,-15%,i
CC#CCn1cc2c3c(cccc31)[C@H](CC(C)C)N[C@H](C(=O)NCCN1CCOCC1)C2,u,-23%[87.6 µM],-8%[87.6 µM],100µM*,-10%[70.6 µM],i
COc1ccc(C(=O)NC[C@@H]2C=C(C)[C@H](Cc3nnc(-c4ccncc4)o3)C[C@H]2C(C)C)cc1,50µM*,-14%,-29%,u,u,i
CN(Cc1cc(C[C@@H]2C[C@H](NCc3ccccn3)C2(C)C)no1)c1ccccc1,56µM*,4%[87.6 µM],-9%[87.6 µM],79µM*,-14%[70.6 µM],i
CNC(=O)C1(C)CN(Cc2ccccc2)Cc2ccc(NCC(C)C)nc21 (configuration not stated),u,-28%[87.6 µM],-25%[87.6 µM],u,u,i
Cc1ccc(C2c3[nH]c4ccccc4c3CCN2C(=O)CCC2CCCC2)cc1 (configuration not stated),x,-14%,15%,x,x,x
Cc1ccc(NC(=O)c2ccc(CN3CCN(C)CC3)cc2)cc1Nc1nc(-c2cccnc2)cs1,x,19%,-23%,x,x,x
O=C(CN1CCOCC1)N1CCNc2cnc(Nc3ccc(-n4ccnc4)cc3)nc2C1,i,-7%[87.6 µM],-2%[87.6 µM],40µM*,-2%[70.6 µM],i
O=C(Cc1ccc(Cl)cc1)Nc1cnccc1C(=O)O,x,x,14%,x,x,x
CC(=O)NC1(C)CN(Cc2ccc(-c3cccc(F)c3)nc2)C1,u,8%[87.6 µM],6%[87.6 µM],-19%[138 µM],4%[70.6 µM],u
CCC1CCN(CC2(O)CCCN(Cc3cc(OC)ccc3F)C2=O)CC1 (configuration not stated),-32%,11%,-1%,-22%,1%,i
CC(C)CNC(=O)c1ccc2c(c1)C1(CCCN(CC3CC3)C1)CN2C (configuration not stated),u,-28%[87.6 µM],-2%[87.6 µM],-4%[138 µM],2%[70.6 µM],i
CCOc1ccc(-c2ncnn2-c2sc3c(c2C#N)CCCCC3)cc1,x,37%,-9%,x,x,x
